Bioassay records (PubChem)
CYP2C9 inhib = blocks human cytochrome P450 2C9 | P11712 | CYP2C9 Supersomes, luciferin-H conversion, luminescence | inhibition, % at 5 µM | hit rate 20% among 96,000 | AID 777;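 active means blocking of liver enzyme CYP2C9 beyond about 50% at 5 µM, limit read from the data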
Target sequence (P11712 whole entry, looked up): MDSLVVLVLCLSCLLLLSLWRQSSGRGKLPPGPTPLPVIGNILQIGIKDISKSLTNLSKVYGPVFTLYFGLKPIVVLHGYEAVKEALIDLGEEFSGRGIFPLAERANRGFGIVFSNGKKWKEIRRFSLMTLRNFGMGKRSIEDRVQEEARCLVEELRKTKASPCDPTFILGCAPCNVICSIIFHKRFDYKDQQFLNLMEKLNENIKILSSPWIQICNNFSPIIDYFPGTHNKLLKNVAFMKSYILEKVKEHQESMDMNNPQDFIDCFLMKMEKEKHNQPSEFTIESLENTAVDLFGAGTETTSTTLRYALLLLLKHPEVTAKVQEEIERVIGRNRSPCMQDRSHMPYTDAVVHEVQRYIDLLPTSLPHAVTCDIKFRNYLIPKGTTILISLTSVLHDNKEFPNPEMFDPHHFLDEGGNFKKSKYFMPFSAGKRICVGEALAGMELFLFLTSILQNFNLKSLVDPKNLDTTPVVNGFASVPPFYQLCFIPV
CYP2C9 activ = activators of human CYP2C9. P11712. recombinant CYP2C9, luciferin-H conversion, luminescence; hits give high values; factor 1 = untreated enzyme, 0 = blocked. activation factor at 5 µM. hit rate 1.4% among 96,000. AID 1024;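 active means activation factor of 2 or more for CYP2C9 at a 5 µM dose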
CYP2C19 inhib = inhibitors of human CYP2C19 | P33261 | CYP2C19 Supersomes, luciferin-H EGE luminescence, 30 min | inhibition, % at 5 µM | hit rate 21% among 96,000 | AID 778;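 active means CYP2C19 inhibition above a set limit at 5 µM in the primary screen, cut at about 50% in these data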
CYP2C19 activ = activators of human cytochrome P450 2C19; activation factor at 5 µM; AID 1025; 96,000 tested, under 10 active; P33261; recombinant CYP2C19, luciferin-H EGE luminescence; hits give high values; 0 = fully inhibited enzyme, 1 = untreated enzyme;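 active means activation factor of at least 2 at 5 µM in the primary screen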
EphB4 ephrin blk = EphB4-ephrin-B2 interaction antagonism. inhibition, % at 7 µM. hit rate 0.15% among 97,000. AID 720. EphB4 LBD / TNYL-RAW-Alexa532 peptide, fluorescence polarization. P54760;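 active means inhibition above the screen-wide mean inhibition plus 3 SD, cut at about 15% in these data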
Numbers stand for hits. Most compounds without a hit are left out; they make up all but 27% or so of the library.

For COc1ccccc1C(c1nnnn1CS(=O)(=O)c1ccc(C)cc1)N1CCSCC1 (stereo not drawn) the results were CYP2C9 inhib inactive, CYP2C9 activ inactive, CYP2C19 inhib inactive, CYP2C19 activ inactive and EphB4 ephrin blk inactive.
For Cc1cc(C)nc(SCCS(=O)(=O)Cc2ccc(Cl)cc2)n1 the results were EphB4 ephrin blk inactive.
For CCOC(=O)N1CCN(c2c(NCC3CCCO3)c(=O)c2=O)CC1 (stereo not drawn) the results were CYP2C9 inhib inactive, CYP2C9 activ inactive, CYP2C19 inhib inactive, CYP2C19 activ inactive and EphB4 ephrin blk inactive.
For O=S(=O)(c1ccc(S(=O)(=O)N2CCCC2)cc1)N1CCCCCC1 the results were CYP2C9 inhib inactive, CYP2C9 activ inactive, CYP2C19 inhib inactive, CYP2C19 activ inactive and EphB4 ephrin blk inactive.
For C=CCn1c(=O)c2c3c(sc2n2c(Nc4ccc(C(=O)OCC)cc4)nnc12)CCCC3 the results were CYP2C9 inhib inactive, CYP2C9 activ inactive, CYP2C19 inhib inactive, CYP2C19 activ inactive and EphB4 ephrin blk inactive.
Screening O=C(OCc1ccccc1)c1cccc(-c2nnn(Cc3ccccc3)n2)c1 returned CYP2C9 inhib 63, CYP2C9 activ inactive, CYP2C19 inhib inactive, CYP2C19 activ inactive and EphB4 ephrin blk inactive.
Screening CC(Oc1ccccc1)C(=O)OCC(=O)NC(=O)NCc1ccco1 (stereo not drawn) returned CYP2C9 inhib 52, CYP2C9 activ inactive, CYP2C19 inhib inactive and CYP2C19 activ inactive.
`CCOC(=O)C1=C(Cn2ccc(C(F)(F)F)n2)NC(=O)NC1c1ccc2c(c1)OCO2` (stereo not drawn) gave CYP2C9 inhib 65, CYP2C9 activ inactive, CYP2C19 inhib 72, CYP2C19 activ inactive and EphB4 ephrin blk inactive.
`Cc1nc(SCC(=O)Nc2ccccc2C(F)(F)F)c2c(=O)n(C)c(=O)n(C)c2n1` gave EphB4 ephrin blk inactive.
`O=C(CCCSc1nnc(SCCCC(=O)c2ccc(F)cc2)s1)c1ccc(F)cc1` gave CYP2C9 inhib 76.4, CYP2C9 activ inactive, CYP2C19 inhib 55.7, CYP2C19 activ inactive and EphB4 ephrin blk inactive.
`Cc1ccc(-c2cc(C(=O)NCc3ccco3)c3ccccc3n2)o1` gave CYP2C9 inhib inactive, CYP2C9 activ inactive, CYP2C19 inhib inactive, CYP2C19 activ inactive and EphB4 ephrin blk inactive.
Screening Cc1cc(C)nc(NC(=O)c2ccc(Cl)c(Cl)c2)n1 returned CYP2C9 inhib inactive, CYP2C9 activ inactive, CYP2C19 inhib inactive, CYP2C19 activ inactive and EphB4 ephrin blk inactive.
O=C(CSc1nnc(-c2ccccc2)o1)Nn1cnnc1 was read as CYP2C9 inhib inactive, CYP2C9 activ inactive, CYP2C19 inhib inactive, CYP2C19 activ inactive and EphB4 ephrin blk inactive.
Cc1cc(Cl)c(OCCCn2cncn2)c(Br)c1 was read as CYP2C9 inhib inactive, CYP2C9 activ inactive, CYP2C19 inhib 94.4, CYP2C19 activ inactive and EphB4 ephrin blk inactive.
For C=CCn1c(SCn2nnc3ccccc3c2=O)nnc1C1CCCCC1 the results were CYP2C9 inhib inactive, CYP2C9 activ inactive, CYP2C19 inhib 97.6, CYP2C19 activ inactive and EphB4 ephrin blk inactive.
Screening Cc1nc2ccccc2c2oc(C(=O)N3CCN(C(=O)c4ccco4)CC3)cc12 returned CYP2C9 inhib inactive, CYP2C9 activ inactive, CYP2C19 inhib inactive and CYP2C19 activ inactive.
For CCOC(=O)c1ccc(N2C(=O)c3n[nH]c(C)c3C2c2ccc(OC)cc2)cc1 (stereo not drawn) the results were CYP2C9 inhib 93.3, CYP2C9 activ inactive, CYP2C19 inhib 90.5, CYP2C19 activ inactive and EphB4 ephrin blk inactive.
`Cc1nc2c(C#N)c(C)[nH]n2c(=O)c1Cc1ccccc1` gave CYP2C9 inhib 63, CYP2C9 activ inactive, CYP2C19 inhib inactive, CYP2C19 activ inactive and EphB4 ephrin blk inactive.
`Cc1nn(CC(=O)NCCc2ccccc2)c(=O)c2ccccc12` gave CYP2C9 inhib inactive, CYP2C9 activ inactive, CYP2C19 inhib inactive, CYP2C19 activ inactive and EphB4 ephrin blk inactive.
Screening c1ccc(CNc2nnnn2-c2ccccc2)cc1 returned EphB4 ephrin blk inactive.
CCOc1cccc(=O)c2c(C)n(C)c(C)c12 was read as CYP2C9 inhib inactive, CYP2C9 activ inactive, CYP2C19 inhib 52.5, CYP2C19 activ inactive and EphB4 ephrin blk inactive.
For Cc1ccc(Cl)cc1N1CCN(C(=O)Cn2ccc3ccccc3c2=O)CC1 the results were CYP2C9 inhib inactive, CYP2C9 activ inactive, CYP2C19 inhib inactive, CYP2C19 activ inactive and EphB4 ephrin blk inactive.
Cc1ccc(Oc2ncccc2/C=N/O)cc1 was read as CYP2C9 inhib inactive, CYP2C9 activ inactive, CYP2C19 inhib inactive, CYP2C19 activ inactive and EphB4 ephrin blk inactive.
COCCNC(=O)c1ccccc1NC(=O)CN(c1ccc2c(c1)OCO2)S(C)(=O)=O was read as CYP2C9 inhib 91.6, CYP2C9 activ inactive, CYP2C19 inhib 86.1, CYP2C19 activ inactive and EphB4 ephrin blk inactive.
Screening Cc1ccc(C)n1-n1c(C)nc2scc(-c3cccs3)c2c1=O returned CYP2C9 inhib 71, CYP2C9 activ inactive, CYP2C19 inhib 79 and CYP2C19 activ inactive.
Screening CCOC(=O)c1c(CN2CCCCC2)oc2ccc(O)cc12 returned CYP2C9 inhib inactive, CYP2C9 activ inactive, CYP2C19 inhib inactive, CYP2C19 activ inactive and EphB4 ephrin blk inactive.
For CC(CCN(C)C)OC(=O)c1ccc(C(C)c2ccccc2)o1 (stereo not drawn) the results were CYP2C9 inhib inactive, CYP2C9 activ inactive, CYP2C19 inhib 60.8, CYP2C19 activ inactive and EphB4 ephrin blk inactive.
CCOC(=O)N1CCN(S(=O)(=O)c2cccc3nsnc23)CC1 was read as CYP2C9 inhib inactive, CYP2C9 activ inactive, CYP2C19 inhib 76 and CYP2C19 activ inactive.
Screening Cc1sc(CO)c(Sc2ccccc2)c1C(=O)O returned EphB4 ephrin blk inactive.
For O=C(NCc1cccs1)c1cnn2cccnc12 the results were CYP2C9 inhib inactive, CYP2C9 activ inactive, CYP2C19 inhib inactive, CYP2C19 activ inactive and EphB4 ephrin blk inactive.
For CCCC(=O)Nc1nc(C)c(-c2csc(Nc3ccccc3OC)n2)s1 the results were CYP2C9 inhib 66.3, CYP2C9 activ inactive, CYP2C19 inhib inactive, CYP2C19 activ inactive and EphB4 ephrin blk inactive.
For COc1cc(CNn2cn[nH]c2=S)cc(Cl)c1OCc1ccccc1 the results were CYP2C9 inhib inactive, CYP2C9 activ inactive, CYP2C19 inhib 82.5, CYP2C19 activ inactive and EphB4 ephrin blk inactive.
`COc1ccc(CC(=O)NCC2(c3ccc(OC)c(OC)c3)CCOCC2)cc1` gave CYP2C9 inhib inactive, CYP2C9 activ inactive, CYP2C19 inhib inactive, CYP2C19 activ inactive and EphB4 ephrin blk inactive.
Screening O=C(Nc1cccc(F)c1)c1cc(S(=O)(=O)N2CCC(C(=O)O)CC2)ccc1F returned CYP2C9 inhib inactive, CYP2C9 activ inactive, CYP2C19 inhib inactive, CYP2C19 activ inactive and EphB4 ephrin blk inactive.
Screening CCCSc1nsc(NC(=O)C(c2ccccc2)c2ccccc2)n1 returned CYP2C9 inhib 73, CYP2C9 activ inactive, CYP2C19 inhib inactive, CYP2C19 activ inactive and EphB4 ephrin blk inactive.
